# Laboratory results: PubChem BioAssay
# Values joined by “and” are separate entries in the source; they are usually repeats but may differ in a detail not shown here. Equal entries are not always repeated. Active and inactive are the calls of the source. Rule as the data show it, unless noted: active = parasite load remaining mostly below about 12% (no sharp cut-off); inactive = mostly above about 10%.
# Tests used:
# [1] = yeast 75Q aggregation reduction – 75Q-TubU reporter (AID 1593); conditions: Yeast 75Q polyglutamine aggregation reporter
# [2] = blockers of cytochrome c efflux from mitochondria – biochemical, purified mitochondria (AID 1603); conditions: stronger effect = lower value;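 also: mouse liver mitochondria challenged with calcium chloride; signal normalized to the plate average as 100%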
# [3] = polyglutamine aggregate formation blockers (AID 1604); conditions: polyglutamine-induced protein aggregation inhibition assay; stronger effect = higher value; tested at 2.5 µM
# [4] = P. berghei load reduction in hepatocytes – cell-based, HepG2, luciferase luminescence, HepG2 viability, primary screen (AID 624349);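 also: 100% = mean of DMSO negative control wells on the same plate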; conditions: P. berghei liver stage in HepG2, luciferase luminescence, concentration not given here; parasite load remaining: stronger effect = lower value; viability: measured here: HepG2 viability without parasites
# [5] = Wnt pathway potentiators raising nuclear beta-catenin – imaging, WNT3A-conditioned medium, mouse C2C12, NPC library, primary screen (AID 1117326; in the data active = nuclear beta-catenin stimulation mostly above about 4.2%, no sharp cut-off; inactive = mostly below about 10%); conditions: stronger effect = higher value
# [6] = stimulators of insulin release from INS-1E, primary screen, cell-based, 5 mM glucose, NPC library (AID 1117329;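 active = compound raises insulin release from rat beta cells at 5 mM glucose, no numeric limit stated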); conditions: rat INS-1E insulin secretion, at 10 µM, stronger effect = higher value
# [7] = growth inhibition of GSK3B-pretreated HCT116 cells – cell-based, CellTiter-Glo, 0.2 to 20 µM (AID 1117336;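 active = compounds lowering colon cancer cell viability after pretreatment blocking the GSK3B kinase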); conditions: HCT116 viability after GSK3B inhibitor, at 20 µM, stronger effect = higher value
# [8] = inhibition of endothelial tube formation, primary screen, imaging, VEGF stimulated, CD31 staining, tube area, NPC library (AID 1117340;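 active = compound that reduces growth-factor-driven endothelial tube area in a mixed cell culture, no cutoff stated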); conditions: VEGF-stimulated ADSC/ECFC co-culture, at 10 µM, stronger effect = higher value
# [9] = GLP1 release stimulators, primary, NCI-H716, NPC library (AID 1117341;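 active = compound raises GLP1 secretion from the human gut endocrine cells, with no numeric limit stated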); conditions: NCI-H716 cells, at 10 µM, stronger effect = higher value
# [10] = HCT116 colon cancer cell growth inhibition, primary screen, CellTiter-Glo luminescence, NPC library (AID 1117342;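 active = compounds that lower survival of HCT116 colon cancer cells in the luminescence readout, no numeric limit stated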); conditions: at 20 µM (top of the series)
# [11] = reduced SW480 viability measured with CellTiter-Glo, NPC library, primary (AID 1117343;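 active = compounds that lower viability of the colon cancer cells in the luminescence readout, with no numeric limit stated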); conditions: CellTiter-Glo luminescence; at 20 µM (top of the series)
# [12] = NPC library primary testing for decreased DLD-1 cell viability via CellTiter-Glo (AID 1117346;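 active = compounds that lower survival of DLD-1 colon cancer cells in the luminescence readout, no cutoff given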); conditions: DLD-1 viability, CellTiter-Glo luminescence; at 20 µM (top of the series)
# [13] = target: 6-phosphogluconate dehydrogenase, decarboxylating (Homo sapiens) (UniProt P52209); assay: inhibition of human phosphogluconate dehydrogenase – biochemical, recombinant enzyme, NADPH absorbance, primary screen (AID 1159550;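 active = at least 20% inhibition of 6-phosphogluconate dehydrogenase activity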); conditions: recombinant 6PGD, NADPH absorbance 341 nm; at 10 µM; stronger effect = higher value
# [14] = EMT-state selective cytotoxicity in co-culture – imaging, PC-3E GFP, TEM4-18 mCherry, primary screen (AID 1345086;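 active = compounds killing one labelled cell type while sparing the other, by normalised counts and ratio limits, not self-fluorescent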;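 as to all read-outs here: cells exposed to compound for 72 h before imaging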;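 as to red/green cell ratio (normalised): normalised mesenchymal count divided by normalised epithelial count so high means epithelial killing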); conditions: PC-3E GFP / TEM4-18 mCherry co-culture, imaging cell counts, at 1 µM; for red/green cell ratio (normalised): actives lie on both sides
# [15] = tested on: Aerobactin synthetase IucA (Klebsiella pneumoniae hvKP1); assay: IucA enzyme inhibition, primary screen, biochemical, Spectrum library (AID 1346200; call rule not given here;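 also: 100% = wells without compound and 0% = wells lacking enzyme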); conditions: malachite green pyrophosphate, A620, at 8 µM, stronger effect = lower value
# [16] = viability loss with induced miR-34 in A549 – imaging, A549 dox-inducible miR-34, nuclei and caspase counts, primary screen (AID 1347080;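 active = compounds whose cell count with miR-34 switched on is under 0.7 times the count with it off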); conditions: A549 miR-34 inducible, Hoechst nuclei count, 48 h
# [17] = MELAS cybrid and Rieske KO viability enhancers – cell-based, MELAS cybrids, Rieske KO mouse fibroblasts, CellTiter-Glo, primary screen (AID 1508586;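 active = mean z-score across replicates of 1.96 or higher in either the MELAS or the Rieske mutant cell line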;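 also: z relative to plate mean and SD of compound and empty wells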); conditions: low glucose
# [18] = target: NAD(+) hydrolase SARM1 (Homo sapiens) (UniProt Q6SZW1); assay: blocking NAD cleavage by SARM1 SAM-TIR – cell lysate, NAD-Glo luminescence (AID 1508614;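 active = compound whose remaining NAD level is above about 45 nM, limit read from the data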;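 also: higher remaining NAD means stronger inhibition of SARM1 NADase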); conditions: SAM-TIR HEK293T lysate NADase, at 1 µM, stronger effect = higher value
# [19] = target: Mitogen-activated protein kinase 7 (Homo sapiens) (UniProt Q13164); assay: Gal4-ERK5 driven luciferase induction – cell-based, HTS, primary screen (AID 1508626;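 active = luciferase signal above three times the same-plate solvent-only control wells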;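 also: luciferase driven by Gal4-ERK5 fusion binding five Gal4 sites before minimal TATA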); conditions: HeLa Gal4-ERK5 transactivation, 18 h, at 5 µM, stronger effect = higher value
# [20] = measured here: epithelial PC-3E GFP cell survival
# [21] = measured here: mesenchymal TEM4-18 mCherry cell survival
# [22] = measured here: relative caspase fold change +Dox/-Dox
# [23] = measured here: total cells with miR-34 induction, stronger effect = lower value
# [24] = measured here: total cells without miR-34 induction
# [25] = MELAS cybrid survival, CellTiter-Glo 48 h, stronger effect = higher value
# [26] = Rieske KO mouse fibroblast survival, CellTiter-Glo 72 h
# Chain of NAD(+) hydrolase SARM1 (Homo sapiens) (Q6SZW1 whole entry, looked up, the tested form may be a part): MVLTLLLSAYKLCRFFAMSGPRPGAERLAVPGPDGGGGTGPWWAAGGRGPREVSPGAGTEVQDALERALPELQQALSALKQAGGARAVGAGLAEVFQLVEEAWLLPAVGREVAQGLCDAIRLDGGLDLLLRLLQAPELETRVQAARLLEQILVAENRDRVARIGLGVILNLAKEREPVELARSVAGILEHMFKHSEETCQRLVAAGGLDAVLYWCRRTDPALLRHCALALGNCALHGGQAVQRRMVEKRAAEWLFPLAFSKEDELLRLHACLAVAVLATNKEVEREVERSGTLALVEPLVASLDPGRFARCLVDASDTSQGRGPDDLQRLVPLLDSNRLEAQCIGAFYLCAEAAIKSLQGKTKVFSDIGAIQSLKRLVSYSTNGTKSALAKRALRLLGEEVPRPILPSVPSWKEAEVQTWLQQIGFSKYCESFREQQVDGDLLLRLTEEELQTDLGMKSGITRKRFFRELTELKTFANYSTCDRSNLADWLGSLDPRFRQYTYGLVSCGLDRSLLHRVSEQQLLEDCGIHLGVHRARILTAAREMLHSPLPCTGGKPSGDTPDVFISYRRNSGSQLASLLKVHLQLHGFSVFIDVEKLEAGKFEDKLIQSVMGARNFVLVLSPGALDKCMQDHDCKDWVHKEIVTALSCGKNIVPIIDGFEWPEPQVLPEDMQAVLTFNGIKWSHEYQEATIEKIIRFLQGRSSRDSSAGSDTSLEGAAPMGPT
# Chain of 6-phosphogluconate dehydrogenase, decarboxylating (Homo sapiens) (P52209 whole entry, looked up): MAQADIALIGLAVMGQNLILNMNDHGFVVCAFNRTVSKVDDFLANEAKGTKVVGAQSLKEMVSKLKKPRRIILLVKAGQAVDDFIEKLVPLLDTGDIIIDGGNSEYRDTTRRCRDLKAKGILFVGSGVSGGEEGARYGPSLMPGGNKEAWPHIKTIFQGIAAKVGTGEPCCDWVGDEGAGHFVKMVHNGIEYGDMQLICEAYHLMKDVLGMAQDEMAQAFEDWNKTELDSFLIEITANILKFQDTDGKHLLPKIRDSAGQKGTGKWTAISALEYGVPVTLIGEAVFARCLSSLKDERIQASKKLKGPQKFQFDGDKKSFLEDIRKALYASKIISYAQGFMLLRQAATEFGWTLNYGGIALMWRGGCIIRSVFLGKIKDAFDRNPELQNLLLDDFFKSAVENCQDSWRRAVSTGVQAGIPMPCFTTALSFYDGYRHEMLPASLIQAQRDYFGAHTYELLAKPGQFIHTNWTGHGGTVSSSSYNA
# Chain of Mitogen-activated protein kinase 7 (Homo sapiens) (Q13164 whole entry, looked up, the tested form may be a part): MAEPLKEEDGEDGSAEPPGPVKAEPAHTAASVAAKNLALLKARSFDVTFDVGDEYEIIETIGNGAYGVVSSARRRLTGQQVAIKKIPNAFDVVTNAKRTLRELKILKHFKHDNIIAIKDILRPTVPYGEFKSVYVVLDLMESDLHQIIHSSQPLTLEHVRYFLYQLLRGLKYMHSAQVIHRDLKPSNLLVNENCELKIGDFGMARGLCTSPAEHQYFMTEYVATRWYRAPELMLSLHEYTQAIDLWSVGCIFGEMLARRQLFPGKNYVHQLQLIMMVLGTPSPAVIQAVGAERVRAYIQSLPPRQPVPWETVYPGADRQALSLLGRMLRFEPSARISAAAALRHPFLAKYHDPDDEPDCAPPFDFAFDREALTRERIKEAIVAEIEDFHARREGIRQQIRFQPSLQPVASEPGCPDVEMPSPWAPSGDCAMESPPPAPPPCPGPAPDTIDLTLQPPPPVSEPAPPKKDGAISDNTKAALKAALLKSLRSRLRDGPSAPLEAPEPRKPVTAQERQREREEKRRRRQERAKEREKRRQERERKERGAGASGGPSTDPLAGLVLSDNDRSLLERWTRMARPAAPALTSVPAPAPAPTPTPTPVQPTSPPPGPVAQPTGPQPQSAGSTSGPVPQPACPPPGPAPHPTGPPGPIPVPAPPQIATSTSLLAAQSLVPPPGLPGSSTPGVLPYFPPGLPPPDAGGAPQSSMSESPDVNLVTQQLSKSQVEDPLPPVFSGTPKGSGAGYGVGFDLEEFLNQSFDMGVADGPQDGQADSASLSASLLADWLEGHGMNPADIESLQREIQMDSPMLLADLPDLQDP
smiles,measurement,setting,value
O=c1oc2ccccc2c(O)c1Cc1c(O)c2ccccc2oc1=O,score,[1],0.69
same,cytochrome c release ratio,[2],0.7
same,inhibition of aggregation,[3],42.1%
same,parasite load remaining,[4],87.2% (inactive) and 95.3% (inactive) and 51.7% (inactive)
same,viability,[4],97.7% and 68.2% and 89.1%
same,nuclear beta-catenin stimulation,[5]; at 10 µM,-0.1% (inactive)
same,nuclear beta-catenin stimulation,"[5]; stimulation, at 2 µM",-2.5%
same,insulin secretion stimulation,[6],-1% (inactive)
same,viability decrease,[7],97.6% (active)
same,tube area decrease,[8],26% (inactive)
same,GLP1 secretion stimulation,[9],-3.4% (inactive)
same,inhibition of viability,[10],90.5% (active)
same,viability decrease (inhibition),[11],107% (active)
same,viability decrease (inhibition),[12],92.1% (active)
same,inhibition,[13],-29.3% (inactive)
same,red/green cell ratio (normalised),[14],0.99 (inactive)
same,normalised cell number,[14]; [20],1.34
same,normalised cell number,[14]; [21],1.32
same,activity remaining,[15],120% (inactive)
same,fold change,[16]; stronger effect = lower value,0.822 (inactive) and 0.882 (inactive) and 0.865 (inactive)
same,fold change,[16]; [22],1.17 and 1.33 and 1.22
same,cell count,[16]; [23],8510 and 8000 and 10400
same,cell count,[16]; [24],10300 and 9060 and 12000
same,z-score,[17]; [25],-0.183 (inactive) and 0.389 (inactive)
same,z-score,[17]; [26],-0.295 and 0.839
same,remaining NAD,[18],10 nM (inactive)
same,luciferase signal,[19],28 AU (inactive)
CC(C)[N+](C)(CCC(C(N)=O)(c1ccccc1)c1ccccc1)C(C)C,score,[1],1.43
same,cytochrome c release ratio,[2],1.07
same,inhibition of aggregation,[3],35.2%
same,parasite load remaining,[4],94.4% (inactive) and 83.4% (inactive) and 60% (inactive)
same,viability,[4],100% and 76.1% and 93.6%
same,nuclear beta-catenin stimulation,[5]; at 10 µM,0.4% (inactive)
same,nuclear beta-catenin stimulation,"[5]; stimulation, at 2 µM",-0.3%
same,insulin secretion stimulation,[6],-0.4% (inactive)
same,viability decrease,[7],-32.8% (inactive)
same,tube area decrease,[8],-3.8% (inactive)
same,GLP1 secretion stimulation,[9],-1.4% (inactive)
same,inhibition of viability,[10],-3.83% (inactive)
same,viability decrease (inhibition),[11],22% (inactive)
same,viability decrease (inhibition),[12],-1.8% (inactive)
same,inhibition,[13],-13.2% (inactive)
same,red/green cell ratio (normalised),[14],0.98 (inactive)
same,normalised cell number,[14]; [20],1.19
same,normalised cell number,[14]; [21],1.17
same,activity remaining,[15],119% (inactive)
same,fold change,[16]; stronger effect = lower value,0.953 (inactive) and 0.875 (inactive)
same,fold change,[16]; [22],1.13 and 0.654
same,cell count,[16]; [23],8490 and 10700
same,cell count,[16]; [24],8910 and 12200
same,z-score,[17]; [25],-0.488 (inactive)
same,z-score,[17]; [26],-0.766
same,remaining NAD,[18],10 nM (inactive)
same,luciferase signal,[19],76 AU (inactive)
COc1c2c(cc3c1OCO3)CCN(C)C2,parasite load remaining,[4],101% (inactive) and 78.2% (inactive)
same,viability,[4],102% and 69.9%
same,nuclear beta-catenin stimulation,[5]; at 10 µM,0.2% (inactive)
same,nuclear beta-catenin stimulation,"[5]; stimulation, at 2 µM",1.3%
same,insulin secretion stimulation,[6],-1.1% (inactive)
same,viability decrease,[7],5% (inactive)
same,tube area decrease,[8],4.7% (inactive)
same,GLP1 secretion stimulation,[9],-0.1% (inactive)
same,inhibition of viability,[10],-4.7% (inactive)
same,viability decrease (inhibition),[11],36.7% (inactive)
same,viability decrease (inhibition),[12],4.85% (inactive)
same,inhibition,[13],1.73% (inactive)
same,activity remaining,[15],120% (inactive)
same,fold change,[16]; stronger effect = lower value,0.866 (inactive)
same,fold change,[16]; [22],1.09
same,cell count,[16]; [23],9520
same,cell count,[16]; [24],11000
CNC(C)(C)Cc1ccccc1,score,[1],1.71
same,cytochrome c release ratio,[2],1.14
same,inhibition of aggregation,[3],68.2%
same,parasite load remaining,[4],104% (inactive) and 157% (inactive) and 55.8% (inactive)
same,viability,[4],104% and 88.4% and 81%
same,nuclear beta-catenin stimulation,[5]; at 10 µM,-2.4% (inactive)
same,nuclear beta-catenin stimulation,"[5]; stimulation, at 2 µM",0.7%
same,insulin secretion stimulation,[6],2.7% (inactive)
same,viability decrease,[7],-16.7% (inactive)
same,tube area decrease,[8],-0.3% (inactive)
same,GLP1 secretion stimulation,[9],1.1% (inactive)
same,inhibition of viability,[10],0.43% (inactive)
same,viability decrease (inhibition),[11],15.4% (inactive)
same,viability decrease (inhibition),[12],-5.3% (inactive)
same,inhibition,[13],-16.6% (inactive)
same,red/green cell ratio (normalised),[14],1.08 (inactive)
same,normalised cell number,[14]; [20],0.92
same,normalised cell number,[14]; [21],1
same,activity remaining,[15],99.6% (inactive)
same,fold change,[16]; stronger effect = lower value,0.876 (inactive) and 0.893 (inactive)
same,fold change,[16]; [22],1.32 and 3.57
same,cell count,[16]; [23],7450 and 10900
same,cell count,[16]; [24],8510 and 12200
same,z-score,[17]; [25],-0.189 (inactive)
same,z-score,[17]; [26],-0.596
same,remaining NAD,[18],10 nM (inactive)
same,luciferase signal,[19],56 AU (inactive)
